# This is a sample that favours compounds with a hit; in the whole collection about 1.6% have one here.
# KCNQ2 inh: KCNQ2 (rat) channel inhibition | B-score at 10 µM | AID 2156 | 1.1% of 310,000 active | CHO-K1 KCNQ2, FluxOR thallium flux, 20 min; active compounds read low;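 active means fluorescence ratio B-score at most minus 3 library SDs, with starting brightness B-score within 2 library SDs, cut at about -5.5 in these data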
# KCNQ2 pot: potentiators of rat KCNQ2 potassium channel; O88943; CHO-K1 KCNQ2, FluxOR thallium flux fluorescence; active compounds read high; B-score at 10 µM; 0.54% of 310,000 active; AID 2239;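 active means fluorescence ratio B-score at least 3 SD of library B-scores, with initial fluorescence B-score within 3 of them, cut at about 5.3 in these data; same plate scores as AID 2156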;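 further: B-score of peak minus minimum over baseline fluorescence ratio after K+ and Tl+ stimulus; positive B-score means potentiation of KCNQ2 with more thallium influx and brighter signal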
# Active calls of the source: *; i = inactive; nt = no result given.
SMILES,KCNQ2 inh,KCNQ2 pot
COC(=O)c1ccc2c(c1)C(C)(C)C(/C=C/c1ccc(O)cc1)=[N+]2C,i,nt
CCOc1cc(/C=N/Nc2nc(N3CCCC3)nc(N3CCCC3)n2)ccc1O,-8.3*,-8.3
COc1ccc(Cl)cc1C(=O)Nc1ccccc1N1CCN(C)CC1,i,nt
O=C(COC(=O)c1ccccc1O)Nc1cc([N+](=O)[O-])ccc1Cl,i,0.71
COc1cc(-c2cc(C(=O)Nc3ccc(S(N)(=O)=O)cc3)c3ccccc3n2)cc(OC)c1OC,i,nt
CC1(C)Cc2ccccc2-c2nc(-c3ccccc3)oc(=O)c21,-7.9*,-7.9
CCC(C)N(C(=O)COc1ccccc1C(=O)NCc1ccccc1)C1CCS(=O)(=O)C1 (stereo unspecified),i,nt
COc1ccc(F)cc1S(=O)(=O)Nc1ccncc1,i,0.38
COc1ccc(O[C@H]2C=C[C@@H](c3ccccc3)O[C@@H]2CO/N=C(\C)CCN2CCc3nc(-c4ccccc4)c(-c4ccccc4)cc3C2)cc1,i,7.5*
O=C(CCN1C(=O)[C@@H]2Cc3ccccc3CN2C1=O)N[C@H](C(=O)O)c1ccccc1,i,0.51
CCCn1c(=O)c(C(=O)NCc2ccncc2)c(O)c2ccccc21,i,0.05
COc1ccc(N(CC(=O)Nc2ccccc2C(N)=O)S(=O)(=O)c2ccc(C)c([N+](=O)[O-])c2)cc1,i,nt
N#Cc1ccccc1OCC(=O)OCCCOC(=O)COc1ccccc1C#N,i,0.71
CCCN(CCC)S(=O)(=O)c1ccc(C(=O)Nc2nc(-c3ccccc3)c(C(=O)OCC)s2)cc1,i,nt
O=[N+]([O-])c1cccc(/C=N/N2CCN(Cc3ccccc3)CC2)c1,i,nt
CCCCN(C)C(=O)c1nc2ccccn2c1CN1CCC[C@H]1CO,i,0.97
Cn1c(CC(=O)Nc2ccccc2)c(Sc2ccccc2)c2ccccc21,-6.2*,-6.2
Cc1ccc2c(C)c(C(=O)N3CCN(c4cnccn4)CC3)oc2c1C,i,nt
COc1ccc(S(=O)(=O)Cc2ccc(C(=O)NC3CCCCCC3)o2)cc1,i,nt
O=C(OCc1cccc([N+](=O)[O-])c1)c1cnccn1,i,1.6
Cc1ccc2cc(CN(CC(C)C)S(=O)(=O)c3cccc4nonc34)c(=O)[nH]c2c1,i,nt
Cc1ccccc1-c1cnn(-c2cccc([N+](=O)[O-])c2)c1N,i,0.71
COc1ccc(CN2CCN(C(=O)C3CCC(CNS(=O)(=O)c4ccccc4)CC3)CC2)c(OC)c1OC (stereo unspecified),i,1.9
O=S(=O)(NCCSCc1ccc(Cl)cc1Cl)c1ccc2c(c1)OCCO2,i,nt
COc1ccc(-c2cn[nH]c2-c2ccc(O)cc2O)cc1,i,nt
SMILES,KCNQ2 inh,KCNQ2 pot
Cn1c(=O)c(=O)n(C)c2cc([N+](=O)[O-])c(N3CCOCC3)cc21,i,nt
CCc1ccc(-c2cc(C(=O)NCCCn3ccnc3)c3ccccc3n2)s1,-8.2*,-8.2
Cc1cc(OC2CCCCC2)nc(-c2ccccc2O)n1,-5.8*,-5.8
Cc1cc(C)n(-c2nc3ccccc3nc2N2CCCC2)n1,i,nt
O=C(Nc1cccc(NC(=O)c2ncn[nH]2)c1)c1cccc(Cl)c1,i,0.04
Cc1nc(NC(=O)C23CC4CC(CC(C4)C2)C3)sc1Cc1ccc2c(c1)OCO2,i,21*
CC(=O)c1ccc(NC(=S)N2CCCC(CO)C2)cc1 (stereo unspecified),i,13*
CCN=C(NCC)SC1CC(=O)N(c2cccc(OCC)c2)C1=O (stereo unspecified),-6.2*,-6.2
Cn1nc(C(=O)Nc2ccccc2N2CCCC2)c2ccccc2c1=O,-5.6*,-5.6
O=C(NNC(=O)c1c(O)c2ccccc2[nH]c1=O)c1ccccc1Br,i,nt
Cc1cc(Cl)ccc1OC(C)C(=O)Nc1ccc([N+](=O)[O-])cn1 (stereo unspecified),i,0.01
COc1cccc(C(=O)NN=C2CCCC2)c1,i,nt
CCC(C)[C@H](N)C(=O)NC[C@H]1CC[C@H](C(=O)N[C@@H](Cc2ccccc2)C(=O)O)CC1 (stereo partly specified),i,0.19
Cc1nn(CCO)c2nc(-c3cccs3)cc(C(F)(F)F)c12,i,5.8*
COc1cccc(NC(=O)CSc2nc3c(sc4ccccc43)c(=O)n2CCN(C)C)c1,i,0.49
CCOC(=O)C(C)Sc1ccc2nnc(CCNS(=O)(=O)c3ccccc3)n2n1 (stereo unspecified),i,nt
COc1ccccc1CCNC(C)CCc1ccc(O)cc1 (stereo unspecified),i,nt
Cc1nc(=S)n(-c2ccccc2)[nH]1,i,nt
C/C(=N\Nc1cccc(Cl)c1)C1(C)N(O)C(C)(C)C(c2ccco2)=[N+]1[O-] (stereo unspecified),-6.4*,-6.4
N=c1n(Cc2ccccc2)c2ccccc2n1CC(O)c1ccco1 (stereo unspecified),i,0.66
